# Compound activity as filed in PubChem BioAssay.
# HT1080 IDH1KD tx – kills HT-1080 cells with IDH1 knockdown; HT-1080 IDH1 knockdown viability, ATP luminescence, 48 h; Potency, µM (series often up to 46.1 µM), for inactives: top-dose activity, negative = toxicity, hits mostly cytotoxic; 360,000 compounds, 2% hits; AID 686971;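 note: 0% = DMSO wells and -100% = cell-free medium wells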
#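 Luminescent ATP read-out (CellTiter-Glo, 10 min at room temperature) after 48 h compound exposure at 37 °C gave viability of IDH1-knockdown HT-1080 cells. Activity was normalised to DMSO and cell-free wells, then fitted as concentration-response curves.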
# SW480 rerep – inducers of DNA re-replication in SW480 colon cancer cells; SW480 DNA re-replication, Hoechst DNA content imaging, 48 h; Potency, µM (doses to about 46.1 µM), for the others: at the highest dose re-replication activation, actives largely listed as activators; 340,000 compounds, 1.8% hits; AID 624297; note: % of control where 0% means no effect; nearly all actives have a fitted effect of over 55% in size
#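 Cells (250 per well) received 23 nL compound or DMSO by pin tool and were kept 48 hr at 37 C, 5% CO2. Nuclei were then stained with Hoechst for 40 min and scanned for DNA content.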
# MCF10A rereplic – induces DNA re-replication in MCF 10a normal breast cells | AID 624296 | Potency, µM (top dose mostly 46.1 µM), for the others: at the top dose activity, positive = re-replication, actives largely listed as activators | MCF 10A DNA re-replication, Hoechst nuclear intensity, 48 h | 350,000 compounds, 2.9% hits; note: % of control where 0% means no effect; nearly all actives have a fitted effect of over 50% in size
# KB-3-1 cytotox – KB-3-1 parental cell cytotoxicity | 400,000 compounds, 1.4% hits | Potency, µM (titrated, usually from 46.1 µM), hits mostly cytotoxic | KB-3-1 viability, CellTiter-Glo ATP luminescence, 72 h; note: % is set by controls: 0 for no effect and ±100 for the full control effect; nearly all actives have a fitted effect of over 60% in size
#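 Cytotoxicity in the drug-sensitive parental line KB-3-1 was scored as loss of CellTiter-Glo luminescence following 72 h incubation with compound. Values come from curve fitting of normalized concentration-response data.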
# HT1080NT lethal – kills 2HG-producing HT-1080-NT fibrosarcoma cells. HT-1080-NT fibrosarcoma viability, CellTiter-Glo ATP luminescence, 48 h. Potency, µM (top dose mostly 46.1 µM), for inactives: at the highest dose activity, negative = less viability, usual class: cytotoxic. 360,000 compounds, 1.6% hits;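 note: NT is the 2HG producing partner of a matched IDH1 knockdown line; 0% = DMSO-treated cells and -100% = media-only wells without cells; nearly all actives have a fitted effect of over 55% in size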
#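 A 48-hour cytotoxicity screen used HT-1080-NT cells plated 2 hours before compound delivery. ATP-based CellTiter-Glo luminescence measured viability, normalized to DMSO and no-cell controls.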
# KB-V1 cytotox – KB-V1 MDR subline cytotoxicity. AID 1347076. Potency, µM (series often up to 46.1 µM), usual class: cytotoxic. 400,000 compounds, 3.4% hits. KB-V1 MDR cells viability, CellTiter-Glo, 72 h; note: % is set by controls: 0 for no effect and ±100 for the full control effect; nearly all actives have a fitted effect of over 60% in size
#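 Readout: CellTiter-Glo luminescence, 10 min after addition. Cells: KB-V1 MDR subline, 72 h at 37 degrees C with compound. Analysis: corrected, normalized data fitted to concentration-effect curves.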
# * hit, by the source's call; i = inactive; ? = inconclusive; . = no result given; [ ] = dose if it differs, or a comment. Shown are actives, neighbours in structure and some others; about 8% of the full set was active somewhere. Calls come from the whole dose curve; as a rule, active = well fitted curve in the direction sought with a large enough effect; inconclusive = small, poorly fitted or top-dose-only effect, or another doubt; inactive = no such curve, though single readings can be large; an effect the other way counts as inactive or inconclusive. Potency is the fitted concentration of half-maximal effect.
SMILES,HT1080 IDH1KD tx,SW480 rerep,MCF10A rereplic,KB-3-1 cytotox,HT1080NT lethal,KB-V1 cytotox
COc1ccc(-c2cn3nc(SCC(=O)Nc4ccccc4F)ccc3n2)cc1,.,.,.,i,.,i
CN1CCC(NC(=O)c2cc(-c3cccc(Br)c3)nc3ccccc23)CC1,21µM*,?,9%,?,21µM*,i
CCN(CC)S(=O)(=O)c1cccc(C(=O)NC2=NCCS2)c1,1%,3%,0%,i,14%,i
CCCC#Cc1ccc2c(c1)O[C@@H](CN(C)Cc1ccc3c(c1)OCO3)[C@H](C)CN([C@@H](C)CO)S2(=O)=O,?,.,.,21µM*,?,?
Cc1ccc(CN2CCc3c(OCc4ccc(F)cc4)cccc3C2=O)cc1,-18%,0%,11%,?,-21%,5.8µM*
Cc1cc(C)n(Cc2ccc(F)cc2)c(=O)c1C#N,-2%,-5%,-4%,i,-1%,?
CC1(C)Cc2c(C#N)c(NCCN3CCOCC3)nc(-c3ccccc3)c2CO1,10%,7.3µM*,0%,i,-10%,i
NC1(c2ccc(-c3nc4ccn5c(=O)[nH]nc5c4cc3-c3ccccc3)cc2)CCC1,.,.,.,i,.,i
Cc1cc(OCc2cc(C(=O)N3CCC(Oc4cccnc4)CC3)no2)cc(C)c1Cl,?,2%,21µM*,i,-4%,?
O=C1C(=Cc2ccccc2Cl)CCc2ccccc21,?,.,.,21µM*,?,?
COc1ccc(OC)c2[nH]c(=O)c(CCNC(=O)C3CCCCC3)cc12,5%,-4%,-12%,i,23%,9.2µM*
O=C(C[n+]1ccccc1Cl)c1ccc2ccccc2c1,.,.,.,i,.,i
Cc1cc(C)c2nc(N3CCCC(C(=O)NCc4cccc(Br)c4)C3)sc2c1 (stereo not given),.,.,.,i,.,i
NCC(=O)c1c[nH]c2ccccc12,.,.,.,i,.,i
O=C(NC(=S)Nc1nc(-c2ccc(Br)cc2)cs1)c1ccco1,7%,-4%,47%,i,14%,?
Cc1cc(=O)[nH]c(SCC(=O)Nc2c(C)n(C)n(-c3ccccc3)c2=O)n1,6%,-6%,3%,.,0%,.
O=C(/C=C/c1ccc2c(c1)OCO2)NCCSCc1ccc(Cl)cc1,-18%,-4%,?,18µM*,-13%,i
Cc1c(S(=O)(=O)Nc2cccc3ccccc23)c(=O)n(C)c(=O)n1C,1%,13%,5%,i,0%,i
CCN1C(=O)/C(=C\C=C\c2ccccc2[N+](=O)[O-])SC1=S,-25%,?,4.1µM*,?,-4%,?
COc1ccc(-c2oc3ncn4nc(COc5ccccc5)nc4c3c2-c2ccc(OC)cc2)cc1,-5%,5%,1%,i,-21%,i
N#Cc1c(NC(=O)CSc2nc(N)cc(=O)[nH]2)sc2c1CCCCCC2,-5%,-4%,26%,?,-8%,?
Oc1c(CN2CCCC(C(F)(F)F)C2)cc(Cl)c2ccccc12 (stereo not given),?,5%,?,i,?,i
CC1=C[C@@H](O)CC(C)(C)[C@@H]1/C=C/C(C)=C/C=C/C(C)=C/C=C/C=C(C)/C=C/C=C(C)/C=C/C1=C(C)C[C@H](O)CC1(C)C,.,?,30µM*,.,.,.
Cc1ccc(-c2csc(-c3cc4c([nH]c3=O)CC(c3ccccc3)CC4=O)n2)cc1 (stereo not given),.,.,.,0.82µM*,.,?
O=C(Nc1ccccc1Br)C1CCCN(S(=O)(=O)c2cccc3nsnc23)C1 (stereo not given),.,.,.,i,.,i
SMILES,HT1080 IDH1KD tx,SW480 rerep,MCF10A rereplic,KB-3-1 cytotox,HT1080NT lethal,KB-V1 cytotox
O=C(C1=NNCC1c1ccccc1)C1CO1 (stereo not given),0%,16µM*,23µM*,i,-10%,i
CCOc1ccc(C(=O)Cc2cc(OC)c(OC)cc2[N+](=O)[O-])cc1,-5%,5.8µM*,4.6µM*,i,4%,i
O=C(CSc1nc(C2CC2)nc2ccccc12)N1c2ccccc2Sc2ccc(C(F)(F)F)cc21,-10%,11%,24%,?,-3%,18µM*
CC(C)(C)n1[nH]c2c3c(ccc2c1=O)C(=O)c1ccccc1C3=O,?,12µM*,17%,?,?,?
CCCC(c1nnnn1Cc1ccco1)N1CCN(c2ccccc2)CC1 (stereo not given),7%,-3%,-6%,i,10%,i
CCN(Cc1ccccc1)S(=O)(=O)c1ccc(C(=O)N(CCCN(C)C)c2nc3cc(C)cc(C)c3s2)cc1,23µM*,-14%,23µM*,?,16µM*,?
NC(=O)NC(=O)CN1C(=O)NC2(CCOc3ccccc32)C1=O (stereo not given),0%,4%,0%,i,2%,i
O=S(=O)(c1ccccc1)N1CCC(O)(CSc2ccccc2)CC1,-24%,18%,27%,i,23µM*,i
CCCCN(C(=O)c1cccs1)C1CCS(=O)(=O)C1 (stereo not given),0%,-5%,-1%,i,2%,i
Brc1cccc(-c2nnn3c2nc(N2CCCCC2)c2ccccc23)c1,.,.,.,i,.,i
CC(C)N(C1=N/C(=C\c2ccco2)C(=O)N1c1ccccc1)C(C)C,0%,?,7.3µM*,i,-1%,i
NNC(=O)c1[nH]c2ccc([N+](=O)[O-])cc2c1-c1ccccc1,3.7µM*,?,?,?,?,i
Cc1cc(C)c2nc(N3CCCN(C(=O)c4ccco4)CC3)c(C#N)cc2c1,-4%,-2%,?,i,-3%,i
CCOc1ccc(S(=O)(=O)N(CC(=O)N/N=C/c2ccc(-c3ccc([N+](=O)[O-])cc3)o2)c2ccccc2)cc1,-24%[9.24 µM],21µM*,0.82µM*,?,13µM*,?
COc1ccc(NS(=O)(=O)c2cc(NC(=O)c3ccc(=O)[nH]c3)ccc2N2CCCC2)cc1,2.1µM*,?,?,3.7µM*,?,i
Cc1ccc(/C=N/NC(=O)NN(C)c2ncc(C(F)(F)F)cc2Cl)cc1,?,1%,27%,i,-30%,i
O=C(Nc1cc(S(=O)(=O)N2CCOCC2)ccc1N1CCCC1)C1COc2ccccc2O1 (stereo not given),-2%,4%,3%,i,1%,i
CC1CCCN(C2=NC(=O)/C(=C/c3cn(-c4ccccc4)nc3-c3cccc(S(=O)(=O)N(C)C)c3)S2)C1 (stereo not given),8%,0%,?,i,-2%,i
CCn1cc2nc(SCC(=O)Nc3ccc(OC)cc3OC)n(Cc3ccc(Cl)cc3)c(=O)c2n1,.,.,.,i,.,i
